{"source": "ChEMBL document CHEMBL3988442", "about": "“University of Dundee, Small-Polar-MMV Screening Library” (2021)", "data": [{"molecular_target": "T1, Aspartate--tRNA(Asp/Asn) ligase (Mycobacterium tuberculosis (strain ATCC 25618 / H37Rv)) (UniProt P9WFW3)", "T1 sequence (whole entry)": "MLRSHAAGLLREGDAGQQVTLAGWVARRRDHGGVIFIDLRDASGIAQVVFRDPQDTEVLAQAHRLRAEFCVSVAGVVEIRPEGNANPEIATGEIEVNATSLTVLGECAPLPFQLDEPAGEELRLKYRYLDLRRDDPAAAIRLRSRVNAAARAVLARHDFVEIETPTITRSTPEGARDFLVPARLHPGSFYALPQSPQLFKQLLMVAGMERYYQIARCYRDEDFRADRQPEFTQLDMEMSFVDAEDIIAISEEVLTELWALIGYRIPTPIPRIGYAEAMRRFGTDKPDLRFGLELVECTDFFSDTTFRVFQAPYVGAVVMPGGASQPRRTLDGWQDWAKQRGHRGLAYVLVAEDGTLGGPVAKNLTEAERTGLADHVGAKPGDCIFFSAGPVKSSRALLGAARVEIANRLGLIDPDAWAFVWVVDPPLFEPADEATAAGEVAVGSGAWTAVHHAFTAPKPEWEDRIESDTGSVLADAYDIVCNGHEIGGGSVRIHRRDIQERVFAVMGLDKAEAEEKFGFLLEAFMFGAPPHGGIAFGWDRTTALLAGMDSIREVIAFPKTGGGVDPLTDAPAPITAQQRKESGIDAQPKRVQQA", "assay": "Assay for Asp RNA synthetase-1 from Mycobacterium tuberculosis", "format": "functional", "set-up": "scale not given: in the data most compounds retested in dose-response had high values", "details": "30 µM", "units": {"Percent Effect": "%"}, "values": [{"compound": "COc1ccc2c(c1)CC(NC(=O)NCc1cccs1)CO2", "note": "(centres undefined)", "Percent Effect": -4.82}, {"compound": "COc1cccc(C(=O)NCCCN2CCc3ccccc3C2)c1OC", "Percent Effect": -2.13}, {"compound": "Cn1cc(CN2C[C@@H]3COC[C@]3(COc3ccc(C#N)cn3)C2)cn1", "Percent Effect": 3.33}, {"compound": "Cc1nn(C)c(C)c1C1CCCN1C(=O)CCCn1cccn1", "note": "(centres undefined)", "Percent Effect": -2.95}, {"compound": "O=C(NCC1CCOC1)N1CCN(Cc2ccc3c(c2)CCO3)CC1", "note": "(centres undefined)", "Percent Effect": -0.0562}, {"compound": "CC(=O)N1CCCC1c1nccc(C)n1", "note": "(centres undefined)", "Percent Effect": 0.191}, {"compound": "NC(=O)C1CCN(C(=O)c2cccc(OCc3cscn3)c2)CC1", "Percent Effect": -1.48}, {"compound": "COCCNC(=O)C(C)n1cc(Br)cn1", "note": "(centres undefined)", "Percent Effect": 9.87}, {"compound": "NC(=O)C1CN(C(=O)Nc2ccccc2-c2cccs2)CCO1", "note": "(centres undefined)", "Percent Effect": -9.88}, {"compound": "CN1CCN(C(=O)[C@@H]2CCO[C@@H]3CCN(c4ncccn4)C[C@@H]32)CC1", "Percent Effect": 5.45}, {"compound": "CCC1=N[C@@]2(CC[C@@H]3CN(S(=O)(=O)CC(C)C)C[C@@H]32)C(=O)N1C", "Percent Effect": 0.189}, {"compound": "CC(C(=O)Nc1ncccn1)N1CCCN(c2nccs2)CC1", "note": "(centres undefined)", "Percent Effect": 0.767}, {"compound": "Cc1nc(CN2CCc3ncnc(-c4ccc(F)cc4)c3CC2)cs1", "Percent Effect": -0.199}, {"compound": "Cc1cc(CN(C)C2CCCN(Cc3noc(C4CC4)n3)C2)no1", "note": "(centres undefined)", "Percent Effect": 1.66}, {"compound": "CC(C)n1ccnc1CN1CCCN(C(=O)c2nccnc2N)CC1", "Percent Effect": -6.9}, {"compound": "CNS(=O)(=O)c1ccc(CNC(=O)NCC2CCOC2)cc1", "note": "(centres undefined)", "Percent Effect": -4.9}, {"compound": "O=C(c1cc(F)ccc1F)C1CCN(C(=O)c2cccnc2O)CC1", "Percent Effect": -2.36}, {"compound": "CC(C)CNC(=O)[C@H]1CCS(=O)(=O)[C@@H]2CN(Cc3cccc(Cl)c3)C[C@H]12", "Percent Effect": -3.06}, {"compound": "CCCc1n[nH]c(C2CN(CCn3cccn3)CCO2)n1", "note": "(centres undefined)", "Percent Effect": 3.43}]}]}
